Assay outcomes (PubChem BioAssay)
Compounds with a hit are over-represented: about 6.6% of the library has one in this group of screens.
KB-V1 MDR tox = KB-V1 MDR subline cytotoxicity; Potency, µM (titrated, usually from 46.1 µM), hits mostly cytotoxic; KB-V1 MDR cells viability, CellTiter-Glo, 72 h; AID 1347076; actives 3.4% (n = 400,000); further: on the % scale 0 is the no-effect control and ±100 the full control effect; nearly all actives have a fitted effect of over 60% in size
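KB-V1, DMEM (no phenol red) + 10% FBS; cpd pin-transferred, titration series; 72 h, 37 degrees C; CellTiter-Glo, luminescence. Data normalized, curve-fit.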
HT1080 IDH1KD tx = kills HT-1080 cells with IDH1 knockdown | HT-1080 IDH1 knockdown viability, ATP luminescence, 48 h | Potency, µM (top dose mostly 46.1 µM), for inactives: at the top dose activity, negative = toxicity, most hits filed as cytotoxic | actives 2% (n = 360,000);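 further: 0% = DMSO wells and -100% = cell-free medium wells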
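HT-1080-IDH1KD cells (IDH1 knocked down), 750/well in RPMI with 5% FBS, treated with compound 48 h at 37 degrees C. Viability by CellTiter-Glo luminescence, normalised to DMSO and no-cell wells; concentration-response curves classed.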
KB-3-1 cytotox = kills parental KB-3-1 adenocarcinoma cells; actives 1.4% (n = 400,000); Potency, µM (doses to about 46.1 µM), hits mostly cytotoxic; AID 1347075; KB-3-1 viability, CellTiter-Glo ATP luminescence, 72 h; further: on the % scale 0 is the no-effect control and ±100 the full control effect; nearly all actives have a fitted effect of over 60% in size
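Luminescent ATP read-out (CellTiter-Glo) measures survival of drug-naive KB-3-1 cells after 72 h compound exposure at 37 °C. Titration series was screened from lowest to highest concentration, with DMSO vehicle plates as background controls.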
TGFb inhibitor = blocks TGF-b signaling; HepG2 CAGA-GFP TGF-b/SMAD3 reporter, GFP fluorescence, 18 h; TGF-beta stimulated, 500 pg/mL final; Potency, µM (doses to about 46.1 µM), for inactives: at the top dose activity, negative = inhibition, most hits filed as inhibitors; actives 1.2% (n = 410,000); AID 588855; further: on the % scale 0 is the no-effect control and ±100 the full control effect; nearly all actives have a fitted effect of over 65% in size
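HEPG2 CAGA-GFP, 1000 cells/well; 2 h settle, 37 C; cpd via pin tool; TGF-b 500 pg/mL final; 18 h, 37 C; GFP imaging ex488/em500-530; %Activity normalised to -TGF-b and +DMSO controls; CRC fit, curve class.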
HT1080NT lethal = kills 2HG-producing HT-1080-NT fibrosarcoma cells | HT-1080-NT fibrosarcoma viability, CellTiter-Glo ATP luminescence, 48 h | Potency, µM (top dose mostly 46.1 µM), without a hit: at the highest dose activity, negative = less viability, actives largely listed as cytotoxic | actives 1.6% (n = 360,000);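 further: NT is the 2HG producing partner of a matched IDH1 knockdown line; 0% = DMSO-treated cells and -100% = media-only wells without cells; nearly all actives have a fitted effect of over 55% in size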
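Toxicity toward the 2HG-producing NT line was scored as %Activity, normalised to DMSO and no-cell wells, from CellTiter-Glo luminescence after 48 hours' treatment.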
HepG2 viability = HepG2 cytotoxicity, counter-screen for TGF-b inhibitors; HepG2 CAGA-GFP viability, ATP luminescence, 18 h; Potency, µM (highest dose often 46.1 µM), without a hit: top-dose activity change, negative = cytotoxicity, actives largely listed as cytotoxic; actives 0.76% (n = 410,000); AID 588856
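HepG2 CAGA-GFP cells (1000/well, DMEM with 1% FBS) received compound, then TGF-beta at 500 pg/mL final, and were incubated 18 hours at 37 degrees C. Viability was read by CellTiter-Glo luminescence. Media-only wells were set as complete cell-killing and DMSO as no toxicity.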
* hit, by the source's call; i = inactive; ? = inconclusive; . = no result given. The call rests on the fitted dose curve; in most records, active means well fitted curve in the direction sought with a large enough effect; inconclusive means small, poorly fitted or top-dose-only effect, or another doubt; inactive means no such curve, though single readings can be large; an effect the other way counts as inactive or inconclusive. Potency means the concentration at half of the fitted maximal effect.

SMILES	KB-V1 MDR tox	HT1080 IDH1KD tx	KB-3-1 cytotox	TGFb inhibitor	HT1080NT lethal	HepG2 viability
COc1ccc2c(c1)c(C(=O)N/N=C/c1ccc(O)c(O)c1)c(C)n2C	i	-24%	i	0%	-16%	-6%
c1ccc(-c2cccc(-c3ccccn3)n2)nc1	1.8µM*	0.28µM*	?	42%	?	-56%
CC[n+]1c(/C=C(\C)Nc2ccccc2)sc2ccccc21	21µM*	-16%	?	6%	-13%	28%
Cn1c(=O)c(=O)n(C)c2cc(NS(=O)(=O)c3ccc(Br)cc3)c(Cl)cc21	i	.	i	-21%	.	-11%
COc1ccc(S(=O)(=O)N2CCN(C(=O)C3CCC3)CC2)cc1	i	5%	i	-10%	1%	3%
CCOc1ccc(S(=O)(=O)NCCC(=O)OCC(=O)NC(=O)c2cccn2C)cc1	i	9%	i	1%	1%	0%
N#C/C(=C\c1cccc(NC(=O)c2ccccc2Cl)c1)C(=O)NCCc1ccccc1	i	?	?	?	?	11µM*
CC(=O)OCC(NC(=O)C(CCCCNC(=O)OCc1ccccc1)NC(=O)OC(C)(C)C)C1OC(n2ccc(=O)[nH]c2=O)C(OC(C)=O)C1OC(C)=O (configuration not stated)	.	.	.	-3%	.	1%
COc1cccc(/C=N/NC(=O)c2ccoc2C)c1O	i	9.2µM*	?	?	?	-57%
CC(=O)c1ccc(OCCCC(=O)NC2CCCc3ccccc32)cc1 (configuration not stated)	16µM*	-10%	i	5%	-2%	-3%
COc1ccc(CCNC(=O)CSc2nnnn2C)cc1OC	i	0%	i	3%	1%	-35%
c1ccc(-c2cn(-c3ccccc3)c3ncnc(NCCCN4CCOCC4)c23)cc1	i	?	i	13%	?	-41%
O=C(Nc1cccc(-c2cn3ccccc3n2)c1)c1cccc(Cl)c1	9.2µM*	?	i	?	?	-101%
O=C(CSc1ncnc2nc[nH]c12)N1CCN(c2ccc(Cl)cc2)CC1	?	-26%	18µM*	2%	?	-17%
NC1=NC(c2ccc(Cl)cc2)C(C(=O)c2ccccc2)N1 (configuration not stated)	i	15µM*	?	?	18µM*	-7%
COC(=O)C1=C(CS(=O)(=O)c2ccc(C)cc2C)NC(=O)NC1c1ccc(C)cc1 (configuration not stated)	i	.	i	-7%	.	-1%
CN(CC/C=C1/c2ccccc2CSc2ccccc21)CCCO	23µM*	-18%	i	-4%	-4%	-11%
CCCn1c(SCC(=O)N2N=C3/C(=C/c4ccc(OC)cc4)CCCC3C2c2ccc(OC)cc2)n[nH]c1=O (configuration not stated)	?	12µM*	i	13µM*	7.3µM*	-65%
O=C(Nc1nnc(S(=O)(=O)N2CCCc3ccccc32)s1)c1cccc(Cl)c1	i	.	i	?	.	-40%
COc1ccccc1-c1noc(-c2ccc(NC(C)C)c([N+](=O)[O-])c2)n1	i	.	i	?	.	-16%
COCCCNC(=O)COc1ccc(Br)cc1Cl	21µM*	12%	i	-21%	21%	-15%
